The subject of test [1] is Plasmodium falciparum Sir2 (PF13_0152, Sir2A). Description: Plasmodium falciparum Sir2A binding compounds – biochemical, small-molecule microarray, 635 nm fluorescence, primary screen (AID 1098).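 Note: score merges spot fluorescence intensity with its signal-to-noise ratio.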 The settings on record: fluorescence 635 nm, higher = more signal.
The nature of test [2]: probe aDKK1 binding to arrayed compounds – biochemical, biotinylated probe, 635/667 nm fluorescence, primary screen (AID 1099).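 Note: score merges 667nm spot fluorescence with signal to noise across triplicate slides.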 The settings on record: small-molecule microarray, higher = more signal.
Test [3] can be described thus: probe aCHRDL2 binding to arrayed compounds – biochemical, biotinylated probe, 635/667 nm fluorescence, primary screen (AID 1100). The settings on record: small-molecule microarray, higher = more signal.
Test [4] in a line: change in splice reporter luminescence, either direction, cell-based, HEK293, spliceosome inhibition project, primary screen (AID 1101).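 Note: HEK293 cells carrying a splicing-competent luciferase reporter gene; test concentration not given here.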 The settings on record: HEK293 splicing luciferase reporter, 24 h, higher = more signal, called active from +8 up or from −8 down.
In test [5] the target is Fibroblast growth factor 10 (Homo sapiens) (UniProt O15520). Description: compounds binding fibroblast growth factor 10 – biochemical, small-molecule microarray, 635 nm fluorescence, primary screen (AID 1102). The settings on record: FGF10 binding, fluorescence 635 nm, higher = more signal.
Test [6] deals with glycogen synthase kinase-3 (GSK3A per assay name; protocol says GSK3B). Description: compounds binding glycogen synthase kinase-3 – biochemical, small-molecule microarray, 635 nm fluorescence, GSK3A, primary screen (AID 1103). Note: the record names both GSK3A and GSK3B. The settings on record: fluorescence 635 nm, higher = more signal.
In test [7] the target is Epidermal growth factor receptor (Homo sapiens) (UniProt P00533). The experiment in a line: compounds binding epidermal growth factor receptor – biochemical, small-molecule microarray, 635 nm fluorescence, primary screen (AID 1104).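 Note: score merges 667 nm emission intensity with spot signal to noise over triplicate slides.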 The settings on record: EGFR binding, higher = more signal.
Test [8] addresses Follistatin-related protein 3 (Homo sapiens) (UniProt O95633). Description: compounds binding follistatin-related protein 3 – biochemical, small-molecule microarray, 635 nm fluorescence, primary screen (AID 1105).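 Note: score merges emission near 667 nm and signal to noise per printed spot across three slides.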 The settings on record: FSTL3 binding, higher = more signal.
Test [9] deals with Dickkopf-related protein 1 (Homo sapiens) (UniProt O94907). The experiment in a line: small molecules binding DKK1 protein – biochemical, small-molecule microarray, 635 nm fluorescence scan, primary screen (AID 1106).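 Note: score merges emission near 667 nm with signal to noise over three replicate slides.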 The settings on record: higher = more signal.
Test [10] relates to Inhibin beta A chain (activin A). Description: small molecules binding activin A – biochemical, small-molecule microarray, 635 nm fluorescence scan, primary screen (AID 1107).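 Note: mouse activin A protein probed at 4.33 µg/mL on printed slides; score merges bound-protein fluorescence near 667 nm with spot signal-to-noise.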 The settings on record: INHBA, higher = more signal.
Test [11] deals with Human papillomavirus type 1a protein E7 (residues 44-93). The experiment in a line: small molecules binding HPV E7 44-93 – biochemical, small-molecule microarray, residues 44-93, 635 nm fluorescence, primary screen (AID 1108).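 Note: E7 fragment applied at 1 µg/mL in TBST for 1 h at 4 C; score combines spot fluorescence with its signal to noise ratio.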 The settings on record: fluorescence 635 nm, higher = more signal.
The nature of test [12]: hepatitis C replication reporter changes, two-sided – Huh7 cells, luciferase reporter, HCV replication inhibitor project, primary screen (AID 1109).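 Note: huh7 hepatoma cells harbouring a luciferase neomycin HCV replicon reporter; luciferase luminescence as measure of HCV replicon replication; test concentration not given here.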 The settings on record: Huh7 HCV replicon luciferase reporter, 48 h; higher = more signal.
Test [13] has as its target Left-right determination factor 2 (Homo sapiens) (UniProt O00292). The experiment in a line: small molecules binding LEFTY2 protein – biochemical, small-molecule microarray, 635 nm fluorescence scan, primary screen (AID 1110). The settings on record: higher = more signal.
The target of test [14] is Calmodulin-1 (Homo sapiens) (UniProt P0DP23). The experiment in a line: small molecules binding calmodulin-1 with EGTA – biochemical, small-molecule microarray, Cy5-labelled CALM1, profiling panel (AID 1111).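 Note: labelled calmodulin applied in Tris saline Tween buffer holding calcium plus EGTA and DTT.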 The settings on record: Cy5-CALM1 binding fluorescence, higher = more signal.
Test [15] shares this target. Description: small molecules binding Ca-loaded calmodulin-1 – biochemical, small-molecule microarray, Cy5-labelled CALM1, plus calcium, artefact control for SMM control-protein annotation, profiling panel (AID 1112).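 Note: score merges spot fluorescence with signal to noise from triplicate slides.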 The settings on record: Cy5-CALM1 binding fluorescence, higher = more signal.
Test [16] is described as follows: probe aWnt5a binding to arrayed compounds – biochemical, biotinylated probe, 635/667 nm fluorescence, primary screen (AID 1113).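 Note: score merges 667 nm fluorescence intensity with signal-to-noise per printed feature.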 The settings on record: small-molecule microarray, higher = more signal.
The nature of test [17]: probe aShh binding to arrayed compounds – biochemical, biotinylated probe, 635/667 nm fluorescence, primary screen (AID 1114).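 Note: probe is biotin-labelled aShh protein from a stem cell growth factor screen; measures binding of labelled protein to compounds printed on the slide; score merges feature fluorescence at 667 nm with signal-to-noise.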 The settings on record: small-molecule microarray, higher = more signal.
A short description of test [18]: probe aNog binding to arrayed compounds – biochemical, biotinylated probe, 635/667 nm fluorescence, primary screen (AID 1115).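 Note: probe is biotinylated aNog protein used at 0.15 µg/mL for 1 h at 4 C; z-score combines 667 nm fluorescence of each spot with its signal to noise.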 The settings on record: small-molecule microarray, higher = more signal.
The target in test [19] is Torsin-1A-interacting protein 1 (Homo sapiens) (UniProt Q5JTV8). Description: compound microarray binding of lysate hLAP1 – cell lysate, small-molecule microarray, COS7 lysate, 635/667 nm fluorescence, primary screen (AID 1116). The settings on record: 635 nm fluorescence, higher = more signal.
The target in test [20] is Alpha-bungarotoxin (Bungarus multicinctus) (UniProt P60615). Description: compounds binding labelled alpha-BTX control protein – biochemical, small-molecule microarray, Alexa647 label, 635/667 nm fluorescence, artefact control for SMM control protein annotation, profiling panel (AID 1117). The settings on record: alpha-BTX-A647 binding fluorescence, higher = more signal.

“And” between values parts separate entries of the source, which are not always exact repeats. Equal entries are not always repeated. The source made the active and inactive calls.

Sequence of Fibroblast growth factor 10 (Homo sapiens) (O15520 whole entry, looked up): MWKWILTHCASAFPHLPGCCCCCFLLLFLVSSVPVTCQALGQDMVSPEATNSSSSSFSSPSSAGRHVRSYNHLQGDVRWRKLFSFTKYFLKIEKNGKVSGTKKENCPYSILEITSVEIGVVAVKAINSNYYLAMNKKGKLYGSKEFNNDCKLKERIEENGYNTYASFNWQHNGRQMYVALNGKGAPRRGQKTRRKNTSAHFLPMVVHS
Sequence of Torsin-1A-interacting protein 1 (Homo sapiens) (Q5JTV8 whole entry, looked up): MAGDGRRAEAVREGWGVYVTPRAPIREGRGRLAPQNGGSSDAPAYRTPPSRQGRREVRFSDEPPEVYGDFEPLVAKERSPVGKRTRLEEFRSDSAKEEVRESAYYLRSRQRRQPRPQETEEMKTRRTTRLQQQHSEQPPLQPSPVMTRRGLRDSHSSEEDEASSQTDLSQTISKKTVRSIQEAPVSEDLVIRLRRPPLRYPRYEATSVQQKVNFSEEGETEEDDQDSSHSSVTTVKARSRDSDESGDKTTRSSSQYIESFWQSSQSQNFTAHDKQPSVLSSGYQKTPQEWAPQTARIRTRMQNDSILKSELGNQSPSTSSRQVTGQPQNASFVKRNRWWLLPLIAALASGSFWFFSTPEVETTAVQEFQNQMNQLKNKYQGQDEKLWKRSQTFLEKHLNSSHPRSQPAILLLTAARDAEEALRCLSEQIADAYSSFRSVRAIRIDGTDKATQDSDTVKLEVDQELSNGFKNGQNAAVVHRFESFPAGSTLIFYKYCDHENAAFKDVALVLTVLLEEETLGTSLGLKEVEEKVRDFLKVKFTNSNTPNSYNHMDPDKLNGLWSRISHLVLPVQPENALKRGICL
Sequence of Alpha-bungarotoxin (Bungarus multicinctus) (P60615 whole entry, looked up): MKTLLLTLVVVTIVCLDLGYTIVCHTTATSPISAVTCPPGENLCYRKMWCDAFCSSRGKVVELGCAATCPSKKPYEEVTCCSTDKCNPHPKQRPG
Sequence of Dickkopf-related protein 1 (Homo sapiens) (O94907 whole entry, looked up): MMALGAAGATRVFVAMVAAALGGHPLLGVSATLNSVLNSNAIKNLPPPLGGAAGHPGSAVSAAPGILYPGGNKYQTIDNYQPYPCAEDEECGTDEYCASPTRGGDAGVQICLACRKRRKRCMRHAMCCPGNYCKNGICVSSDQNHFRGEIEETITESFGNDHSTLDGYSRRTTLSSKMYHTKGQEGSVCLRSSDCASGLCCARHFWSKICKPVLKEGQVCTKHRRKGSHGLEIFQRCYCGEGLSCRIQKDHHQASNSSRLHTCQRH
Sequence of Epidermal growth factor receptor (Homo sapiens) (P00533 whole entry, looked up): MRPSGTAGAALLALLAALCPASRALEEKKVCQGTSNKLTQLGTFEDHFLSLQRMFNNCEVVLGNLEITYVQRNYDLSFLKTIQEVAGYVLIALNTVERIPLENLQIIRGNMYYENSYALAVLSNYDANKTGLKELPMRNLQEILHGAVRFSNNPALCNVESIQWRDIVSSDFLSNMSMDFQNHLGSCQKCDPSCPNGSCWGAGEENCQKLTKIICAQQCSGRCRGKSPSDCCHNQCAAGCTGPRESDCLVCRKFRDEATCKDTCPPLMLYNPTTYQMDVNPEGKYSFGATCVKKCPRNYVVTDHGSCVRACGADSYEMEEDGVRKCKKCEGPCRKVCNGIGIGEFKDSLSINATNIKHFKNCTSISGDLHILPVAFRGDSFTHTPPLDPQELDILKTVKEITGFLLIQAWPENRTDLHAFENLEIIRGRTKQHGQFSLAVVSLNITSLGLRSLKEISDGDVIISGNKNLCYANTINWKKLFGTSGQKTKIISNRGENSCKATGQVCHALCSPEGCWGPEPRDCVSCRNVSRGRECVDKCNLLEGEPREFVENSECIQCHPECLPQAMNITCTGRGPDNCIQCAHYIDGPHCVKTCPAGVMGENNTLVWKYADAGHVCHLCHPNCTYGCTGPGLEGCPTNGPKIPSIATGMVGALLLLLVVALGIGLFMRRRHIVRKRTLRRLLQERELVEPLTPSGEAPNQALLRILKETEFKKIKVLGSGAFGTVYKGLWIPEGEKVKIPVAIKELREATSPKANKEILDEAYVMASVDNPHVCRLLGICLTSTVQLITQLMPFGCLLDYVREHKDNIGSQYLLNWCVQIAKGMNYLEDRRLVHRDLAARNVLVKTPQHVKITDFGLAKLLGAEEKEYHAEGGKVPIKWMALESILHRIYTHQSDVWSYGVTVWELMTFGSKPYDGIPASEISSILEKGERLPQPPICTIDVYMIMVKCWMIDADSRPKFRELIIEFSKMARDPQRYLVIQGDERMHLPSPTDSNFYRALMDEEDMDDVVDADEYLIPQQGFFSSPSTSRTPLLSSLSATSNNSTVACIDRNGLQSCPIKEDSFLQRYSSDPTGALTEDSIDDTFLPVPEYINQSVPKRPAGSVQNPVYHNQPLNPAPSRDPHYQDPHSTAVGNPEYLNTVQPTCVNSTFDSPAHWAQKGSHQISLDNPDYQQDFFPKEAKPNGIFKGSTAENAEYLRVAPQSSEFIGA
Sequence of Follistatin-related protein 3 (Homo sapiens) (O95633 whole entry, looked up): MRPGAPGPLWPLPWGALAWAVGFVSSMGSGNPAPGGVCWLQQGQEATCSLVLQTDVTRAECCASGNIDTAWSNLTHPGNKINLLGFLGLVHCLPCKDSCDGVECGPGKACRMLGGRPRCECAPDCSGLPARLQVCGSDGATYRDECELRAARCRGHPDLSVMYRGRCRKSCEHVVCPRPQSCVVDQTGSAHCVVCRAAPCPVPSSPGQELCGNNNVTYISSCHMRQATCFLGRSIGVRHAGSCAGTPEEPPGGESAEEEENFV
Sequence of Left-right determination factor 2 (Homo sapiens) (O00292 whole entry, looked up): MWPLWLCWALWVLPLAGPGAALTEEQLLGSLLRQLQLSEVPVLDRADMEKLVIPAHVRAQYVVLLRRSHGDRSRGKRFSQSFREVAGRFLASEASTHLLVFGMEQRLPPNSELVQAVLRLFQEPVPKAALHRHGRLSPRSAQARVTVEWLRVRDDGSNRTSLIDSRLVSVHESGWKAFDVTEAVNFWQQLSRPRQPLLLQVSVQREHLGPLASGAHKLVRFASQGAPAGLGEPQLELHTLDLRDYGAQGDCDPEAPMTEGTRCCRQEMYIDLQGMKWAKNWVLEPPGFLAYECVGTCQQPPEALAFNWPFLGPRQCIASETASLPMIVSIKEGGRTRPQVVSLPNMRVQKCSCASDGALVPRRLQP

In the case of `C[N+](C)(C)CCCCNC(=O)[C@H]1C[C@H]2C(=O)N[C@@H](CCCC[N+](C)(C)C)C(=O)N2[C@H]1c1cccc(OCCO)c1`, the composite z-score in test [1] is 1.82 and 1.11; in test [2] it was -0.171 and 0.256; in test [3] it was -0.537 and -0.421; in test [5], 1.51 and 1.39; in test [6] it was 0.0299 and 1.1; in test [7], 0.622 and 1.27. Moreover, the composite z-score is 1.45 and 1.51 in test [8]; 1.44 and 1.81 in [9]; 0.282 and 0.696 in test [10]; -0.779 and 0.569 in [11]; 1.36 and 1.28 in [13]; -1.49 and -0.367 in test [14]. For the same compound, the composite z-score in test [15] was -0.691 and -0.325; in test [16], -0.127 and -0.0512; in test [17] it was 0.0948 and 0.395; in test [18], -0.249 and -0.234; in test [19] it was 1.89 and 2.53; in test [20] it was -0.559 and 0.47. In addition, the z-score in [4] was 0.00747 (inactive) and -0.387 (inactive); in test [12], -1.34 and -0.59.

Turning to `CC(CO)N1C(=O)[C@@H]2C3C(=O)OCCC=C[C@H]3OC23C=CCN(Cc2ccccc2)C(=O)[C@@H]13` (stereo not given in full), the composite z-score in test [1] was 1.15 and 0.52; in test [2], -0.2 and -0.173; in [3], 0.139 and 0.407; in [5], -0.602 and -0.115; in test [6], -0.491 and -0.648; in test [7], -0.91 and -1.81. Also, the composite z-score in test [8] is -0.771 and -1.06; in [9], -1.02 and -0.657; in [10], 1.24 and -0.563; in [11] it was 0.0364 and -1.19; in [13] it was -1.26 and -1.45; in [14], -0.792 and 0.0954. Besides, the composite z-score in test [15] was -0.803 and 0.748; in [16] it was -0.154 and -0.21; in [17], -0.291 and -0.154; in test [18] it was 0.211 and -0.246; in test [19] it was 1.29 and -0.62; in [20], -1.73 and -0.88. Also, the z-score was -0.379 (inactive) and -0.024 (inactive) in [4]; -1.12 and -0.667 in [12].

For `CC(C)[Si]1(C(C)C)OCc2cc(C3CC3)nc(CCc3ccccc3)c21`, the composite z-score in test [1] is -0.534 and -0.371; in [2], 0.0295 and -0.146; in [3] it was 0.221 and -0.262; in [5], -0.348 and 0.0251; in test [6], -0.897 and 0.178; in [7] it was 0.105 and 0.15. The composite z-score in test [8] was -0.238 and 0.195; in test [9] it was -0.293 and 0.135; in test [10], 0.768 and 0.242; in [11] it was -0.789 and 0.192; in test [13], 0.045 and 0.273; in test [14], 0.154 and -0.425. Moreover, the composite z-score was -0.253 and -0.002 in [15]; -0.15 and -0.0512 in [16]; -0.181 and -0.221 in [17]; 0.0732 and -0.0554 in [18]; -0.527 and 0.362 in test [19]; 0.0536 and -0.448 in test [20]. Also, the z-score is -0.383 (inactive) and 0.693 (inactive) in test [4]; -0.745 and -0.958 in test [12].

In the case of `C[N+](C)(C)CCCCNC(=O)[C@H]1C[C@H]2C(=O)N[C@@H](CCCC[N+](C)(C)C)C(=O)N2[C@H]1c1ccc(O)cc1`, the composite z-score was 1.3 and 1.94 in test [1]; -0.237 and -0.18 in test [2]; -0.904 and -0.983 in test [3]; 1.56 and 1.47 in test [5]; 1.31 and 0.668 in test [6]; 1.16 and 0.868 in test [7]. Also, the composite z-score in test [8] is 1.44 and 1.34; in test [9] it was 2.03 and 1.92; in test [10] it was 1.02 and 0.383; in test [11], 1.29 and 0.0427; in [13], 1.41 and 1.47; in test [14], -0.0061 and -1.63. Besides, the composite z-score in test [15] is -0.426 and -1.34; in [16], -0.0685 and -0.0643; in test [17], -0.0011 and -0.0709; in [18], 0.0416 and -0.7; in [19] it was 0.699 and 0.0645; in [20], 0.0509 and -0.801. The z-score is 0.411 (inactive) and -1.57 (inactive) in test [4]; -0.999 and 0.723 in test [12].

For the compound `C=C[C@@H](C)[C@@H](O)c1ccc(OCCO)cc1`, the composite z-score in test [1] was 0.886 and 1.38; in test [2] it was -0.265 and -0.238; in test [3], 1.09 and 0.349; in test [5], -1.75 and -1.12; in test [6], -0.736 and -0.659; in test [7], -2.13 and -2.11. Also, the composite z-score in test [8] was -1.25 and -1.05; in test [9] it was -2.51 and -1.8; in [10] it was -3.81 and -0.988; in test [11], -1.62 and -1.54; in [13], -2.93 and -2.01; in test [14], -0.905 and -0.8. Further, the composite z-score in test [15] was 0.129 and 0.206; in test [16], -0.286 and -0.27; in test [17], -0.221 and -0.17; in test [18] it was -0.512 and -0.141; in test [19] it was -0.603 and 1.44; in test [20] it was -1.5 and -1.44. For the same compound, the z-score in [4] is 0.26 (inactive) and -1.46 (inactive); in [12], -0.934 and -0.376.

(Values after PubChem BioAssay.)
